A short description of assay [1]: BET inhibitor-based combinations targeting novel dependencies in MECOM-rearranged (r) AML: SET-2 cell line (AID 2202231). Also: nearly all actives have a fitted effect of over 35% in size.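 As to viability: plate controls were DMSO treated cells for no effect and wells without cells for full effect.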 Conditions: SET-2 AML cells viability, CellTiter-Glo luminescence, 48 h; viability: stronger effect = lower value, concentration not given here. An outline of the steps: (§1)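 Here, 11-point titrations of each agent were applied to 500 seeded cells and incubated 48 hr; CellTiter-Glo signal, scaled against DMSO and empty wells, was integrated as AUC, then Z-scored within the individual line.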
On the technique in general: Cellular ATP, detected with luciferase, serves as a proxy for viable cell number.

A short description of assay [2]: BET inhibitor-based combinations targeting novel dependencies in MECOM-rearranged (r) AML: OCI-AML3 cell line (AID 2202232). Also: nearly all actives have a fitted effect of over 35% in size. Conditions: CellTiter-Glo luminescence, 48 h; Potency: OCI-AML3 viability; series mostly up to 46 µM. An outline of the steps: as §1
Assay [3] can be described thus: BET inhibitor-based combinations targeting novel dependencies in MECOM-rearranged (r) AML: MV-4-11 cell line (AID 2202233). Also: nearly all actives have a fitted effect of over 45% in size. As to conditions: MV-4-11 AML viability, CellTiter-Glo luminescence, 48 h; series mostly up to 46 µM. Put shortly:
(§2)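 Normalized to DMSO and empty-well controls, the luminescence data from CellTiter-Glo after 48 hr drug exposure were fitted across 11 concentrations. Reported metrics are area under the dose-response curve and its Z-transformed form.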

Assay [4] is described as follows: BET inhibitor-based combinations targeting novel dependencies in MECOM-rearranged (r) AML: HNT-34 cell line (AID 2202234). Also: nearly all actives have a fitted effect of over 35% in size. As to conditions: HNT-34 AML viability, CellTiter-Glo luminescence, 48 h; series mostly up to 46 µM. An outline of the steps: as §2
Assay [5] can be described thus: BET inhibitor-based combinations targeting novel dependencies in MECOM-rearranged (r) AML: UCSD-AML1 cell line (AID 2202235). Also: nearly all actives have a fitted effect of over 40% in size. As to conditions: UCSD-AML1 AML cells viability, CellTiter-Glo, 48 h; series mostly up to 46 µM. Put shortly:
as §2

Assay [6] in a line: BET inhibitor-based combinations targeting novel dependencies in MECOM-rearranged (r) AML: AML-191 cell line (AID 2202236; also: nearly all actives have a fitted effect of over 35% in size). Conditions: AML-191 viability, CellTiter-Glo luminescence, 48 h; series mostly up to 46 µM. Put shortly: as §1
A short description of assay [7]: BET inhibitor-based combinations targeting novel dependencies in MECOM-rearranged (r) AML: AML-194 cell line (AID 2202237; also: nearly all actives have a fitted effect of over 40% in size). As to conditions: AML-194 (MECOM-r AML) viability, CellTiter-Glo, 48 h; series mostly up to 46 µM. Put shortly:
as §1

Results filed as inconclusive are left out. Unmarked numbers belong to inactive results. Active and inactive are the calls of the source. Calls follow the shape of the dose curve; as a rule, active = well fitted curve in the direction sought with a large enough effect; inconclusive = small, poorly fitted or top-dose-only effect, or another doubt; inactive = no such curve, though single readings can be large; an effect the other way counts as inactive or inconclusive.

The term viability denotes a read-out of living cells in per cent, often relative to untreated cells.
Potency is read from the fitted curve at half-maximal effect.

Consider `CN(C)CCN1C(=O)c2cccc3cc(NC(N)=O)cc(c23)C1=O`, for which the Potency is 18600 nM (active) in assay [1]; 13200 nM (active) in assay [2]; 2950 nM (active) in assay [3]; 8330 nM (active) in assay [4]; 5900 nM (active) in assay [5]; 9340 nM (active) in assay [6]. For the same molecule, the Potency in assay [7] is 9340 nM (active).
Take `Fc1cccc(-n2cnc3c(NCc4nc5c(F)c(F)ccc5[nH]4)nc(N4CCOCC4)nc32)c1`: the Potency in assay [1] was 372 nM (active); in assay [2] it was 742 nM (active); in assay [3], 263 nM (active); in assay [4] it was 296 nM (active); in assay [5], 296 nM (active); in assay [6] it was 166 nM (active). For the same molecule, in assay [7], the Potency is 372 nM (active).
As for `C/C=C1\NC(=O)[C@H]2CSSCC/C=C\[C@H](CC(=O)N[C@H](C(C)C)C(=O)N2)OC(=O)[C@H](C(C)C)NC1=O`, the Potency is 29.5 nM (active) in assay [1]; 10.5 nM (active) in assay [2]; 11.8 nM (active) in assay [3]; 8.3 nM (active) in assay [4]; 10.5 nM (active) in assay [5]; 14.8 nM (active) in assay [6]. In addition, the Potency in assay [7] was 23.5 nM (active).
On to `O=C(CCc1ccc(O)cc1)c1c(O)cc(O)cc1O[C@@H]1O[C@H](CO)[C@@H](O)[C@H](O)[C@H]1O`, for which, in assay [1], the viability was 76.1%. In addition, the Potency result in assay [2], in assay [3], in assay [4], in assay [5], in assay [6] and in assay [7] was “inactive” throughout.
For the molecule `Nc1ccn([C@@H]2O[C@H](CO)[C@@H](O)C2O)c(=O)n1` (some centres not stated), the Potency is 332 nM (active) in assay [1]; 3320 nM (active) in assay [2]; 833 nM (active) in assay [3]; 74.2 nM (active) in assay [4]; 29.5 nM (active) in assay [5]; 74.2 nM (active) in assay [6]. In assay [7], the Potency was 52.5 nM (active).
In the case of `CCC[C@@H]1C[C@@H](C(=O)N[C@@H]([C@H]2O[C@H](SC)[C@H](O)[C@@H](O)[C@H]2O)[C@H](C)Cl)N(C)C1`, in assay [1], the viability was 110%. In addition, the Potency result in assay [2], in assay [3], in assay [4], in assay [5], in assay [6] and in assay [7] was “inactive” each time.
